Data taken from ChEMBL document CHEMBL4513216, “Probing the Open Global Health Chemical Diversity Library for Multistage-Active Starting Points for Next-Generation Antimalarials” (ACS Infect Dis, 2020).
In all, about 69,000 compounds went through this assay and about 8,600 (12%) showed an effect of 50% or more. The entries come from a sample that favours strong results as a whole.

test system: Plasmodium berghei; assay: Screen against P. berghei liver stage (PbLuc), transformed with Luciferase, at 10uM; type: functional, HepG2; conditions: tested at 10 uM

SMILES	INHIBITION
Cc1cnn(CC2CN(C=C3NN=C(c4occc4C)O3)CCO2)c1 (stereo unspecified)	13.3%
Cc1ccc(-c2nc(CSCCC(=O)NC(N)=O)co2)cc1	89.6%
Cn1cnc2c1CCN(CCS(=O)(=O)c1ccc(Cl)cc1)C2	52.3%
COc1ccc(-c2cnc3c(c2)CN(C2CC2)C(=O)CCN3)cc1	7.09%
c1cnn(CC2CCCCN2Cc2nc(-c3ccoc3)no2)c1 (stereo unspecified)	31.8%
Fc1cccc(CNc2cncc(-n3cccn3)n2)c1	50.1%
CC(=O)N1CCC(NC(=O)CN2CCCc3c(F)ccc(C)c32)CC1	9.16%
CNCC(=O)N1CCCC(c2ccnc(Nc3cnccn3)n2)C1 (stereo unspecified)	15.9%
Cc1nc2c(c(NCCNC(=O)C(C)C)n1)Cc1ccccc1OC2	-0.55%
O=C(Nc1cnccn1)[C@H]1CO[C@H]2CCN(c3ncc(F)cn3)C[C@H]2C1	27.3%
O=C1CCN(C(=O)c2csc(-c3ccc(C(F)(F)F)cc3)n2)CCN1	-1.26%
COCC1Cn2nnc(-c3cnn(C)c3)c2CN1Cc1cccs1 (stereo unspecified)	2.58%
CC(=O)N1CC[C@@H]2CN(Cc3ccncc3)S(=O)(=O)[C@@H]2CC1	-10.5%
Cc1cnc(CN(C)C2CCN(Cc3cnc(C)s3)C2)o1 (stereo unspecified)	23.1%
COc1ccc(CN(C(=O)C2CCCO2)c2ccncc2)cc1 (stereo unspecified)	27.5%
Cc1cc(NCCc2nc(C)c[nH]2)nc(-c2ccccc2O)n1	43.6%
Cc1nn(C)cc1CC(C#N)C(=O)Nc1cccc(O)c1 (stereo unspecified)	3.58%
Cc1n[nH]c(CN2CCN(CC3CC3)[C@@H]3CS(=O)(=O)C[C@@H]32)n1	55.9%
CCN(CC)S(=O)(=O)CC(=O)N1CCc2ccc(Cl)cc21	26.8%
O=C(CN1CCC[C@@H]1C(=O)O)NCCOc1cccc(C(F)(F)F)c1	-0.18%
COc1cc(N2CCC3(CCCN(C(=O)c4cccnc4)C3)C2)ncn1 (stereo unspecified)	19.8%
CC(CC1CC1)NCCCN1CCCN(C)CC1 (stereo unspecified)	-7.94%
c1ccc(CO[C@H]2CC[C@H]3[C@H]2OCCN3CCN2CCCCC2)nc1	40.3%

SMILES	INHIBITION
Cn1ncc2c(N3CCC(CC(=O)N4CCCC4)CC3)ncnc21	11.9%
Cc1cnccc1-c1cc(NCCO)nc2[nH]ccc12	58%
O=C(O)CCCC(=O)Nc1cnn(COc2ccc(F)cc2Cl)c1	4.52%
O=C(CCCN1C(=O)CCC1=O)NCC1(c2ccccc2)CCC1	-9.37%
CN(Cc1ccco1)Cc1ccccc1CNC(=O)c1csnn1	46.4%
CS(=O)(=O)c1cc(Cl)cnc1C1CCN(C(=O)C2CC2)CC1	15.49%
Cc1nn(C)c(N(C)C)c1CNCCOc1ccc2c(c1)OCO2	-20.893%
CSCC(C)(O)CNc1cccc(F)c1C(C)=O (stereo unspecified)	21.8%
CCO[C@H]1CN(C)C[C@@H]1NC(=O)c1cc(C)nc2c(C)cccc12	24.3%
CCN1CC(C(=O)NCc2ccnc(-n3cccn3)c2)CC1=O (stereo unspecified)	-12.33%
Cc1ccc(NC(=O)N(C)Cc2cnn(C)c2)c(C)c1	-29.1%
Cc1cc(NC(=O)CN2C(=O)CC(C)(C)c3ccccc32)no1	29.7%
CC(C)c1ccc(OCCC(=O)N2CCC(C(N)=O)CC2)cc1	32.2%
CN(C)C(=O)c1n[nH]c2c1CCN(Cc1nccs1)C2	-53.6%
CCCNC(=O)C[S+]([O-])Cc1csc(C2CCCCC2)n1 (stereo unspecified)	23%
COc1ccc(C(=O)N2C[C@@H]3CC[C@H]2CN(C)C3)cc1Cl	32.3%
CC(C)N1CCCn2nc(C(=O)NCc3ccccc3F)cc2C1	62.6%
CN1CCN(Cc2ccncc2)C(=O)C12CCN(Cc1ccsc1)CC2	1.34%
O=C(CCC1CCCO1)NCCCC(=O)Nc1ccc(Cl)cc1 (stereo unspecified)	36.8%
CN1CCCC(c2cccc(CCC(N)=O)n2)C1 (stereo unspecified)	-4.51%
CCc1nnc(CN(C)C(=O)CN2CC(c3ccccc3)CC2=O)o1 (stereo unspecified)	62.4%
CCCS(=O)(=O)NCCn1ccc(-c2cccs2)n1	34.6%
CN(Cc1n[nH]c2c1CCCC2)c1nc2c(c(=O)[nH]1)CCNCC2	10.4%

SMILES	INHIBITION
CO[C@H]1CC[C@H]2[C@H]1OCCN2C(=O)CCOc1ccccc1	14%
CC(CN1CCC2(CC1)N=C(c1cccnc1)NC2=O)c1ccccc1 (stereo unspecified)	70.1%
Cn1nc(CN2CCCC2)c2c1CN(C(=O)Nc1cccc(F)c1)CC2	20.1%
CC1=N[C@@]2(CC[C@@H]3CN(S(=O)(=O)CC(C)C)C[C@@H]32)C(=O)N1CC(C)C	40.4%
COc1ccc(C(=O)N2CC[C@H](CO)[C@H](O)C2)c(C)c1	16.8%
COc1ccc(-c2noc(CN3CC(n4cc(C)cn4)C3)n2)cc1	89.5%
Cc1csc(N2CCN(CC(=O)N3CCCC3)CC2C)n1 (stereo unspecified)	32.25%
c1nc(N2CCOC(Cn3cncn3)C2)c2cc[nH]c2n1 (stereo unspecified)	33.8%
Cc1csc(C2CCCCN2C(=O)c2c[nH]c(C)n2)n1 (stereo unspecified)	1.75%
CS(=O)(=O)N1CCO[C@@H]2CCN(Cc3ccncc3)CC[C@H]21	23.6%
CC(Cc1ccc(C(F)(F)F)cc1)C(=O)N1CCCS1(=O)=O (stereo unspecified)	-33.4%
Cc1ncnc2c1CCN(C(=O)c1ccncc1F)CC2	68.4%
Cc1nc2sccn2c1CNc1cc(C(=O)O)ccc1F	-15.7%
CC(C)CNC(=O)NC(=O)C(C)Nc1cccc(CN2CCOC2=O)c1 (stereo unspecified)	-34.2%
COC(=O)c1cccn1C1CCN(Cc2cccc(C(N)=O)c2)CC1	45.1%
CS(=O)(=O)N1CCCC12CCCN(S(=O)(=O)c1ccc(F)c(F)c1)C2 (stereo unspecified)	-0.371%
Cc1ccc(CN(CCCn2ccnc2)Cc2c(F)cccc2F)s1	94.1%
O=C(O)CC(CC(=O)NCc1ccsc1)c1cccs1 (stereo unspecified)	-24%
CN1CCC(NC(=O)Nc2cnn(-c3ccccc3Cl)c2)C1=O (stereo unspecified)	37.7%
CCN1CC(CN(C)Cc2nc(-c3ccc(F)cc3)oc2C)CC1=O (stereo unspecified)	34.2%
NC1CCCCN(Cc2cc(-c3ccccc3OC(F)(F)F)no2)C1 (stereo unspecified)	79.7%
CNC(=O)c1cccc(Nc2cnn(C)c2)c1	23.6%
CNC(=O)[C@H]1C[C@@H]2CCN(c3nnc(C)s3)C[C@@H]2O1	21.8%

SMILES	INHIBITION
Cc1nnc(NCc2ccccc2F)c(C#N)c1C	1.35%
O=C1CC2(CCN(Cc3ccoc3)C2)CN1c1cncnc1 (stereo unspecified)	43.9%
CC(C)CCC(C)NC(=O)CN1C=Nc2ccccc2S1(=O)=O (stereo unspecified)	12.7%
Cc1cn2nc(N3CCCCC3Cn3cccn3)sc2n1 (stereo unspecified)	11.6%
Cn1cccc1C(=O)N1C[C@@H](OCc2cccnc2)[C@H]2OCCC[C@H]21	41.3%
CCCn1nccc1NC(=O)CN1CCc2cnc(CC)nc2C1	23.6%
Cc1cc(C(F)(F)F)nn1CCNC(=O)C(C)n1ccnc1C(C)C (stereo unspecified)	85.5%
CCN(C(=O)c1cccc2c1OCO2)c1ccccc1	55.9%
CCc1c(C)[nH]c(C(C)(C)N)nc1=O	60.4%
O=C(O)CNc1cc(-c2cc(C(=O)NC3CC3)ccn2)c2cc[nH]c2n1	-21.1%
CCn1cc(CN2CCCC2c2nc(C(C)C)no2)cc1C#N (stereo unspecified)	25.8%
CC(O)CN1CCN(Cc2csc(-c3ncccn3)n2)CC1 (stereo unspecified)	60.8%
Cc1ccc(Nc2nccc(C3CCN(CC(N)=O)C3)n2)nc1 (stereo unspecified)	88.1%
O=C(NCc1nc(NC2CCCC2)c2cc(Cl)ccc2n1)c1cscn1	54.6%
CCc1cc2cc(OC)c(OC)cc2nc1SCCN1CCCCC1	43.4%
Cc1noc(-c2ccc(N3CCCC(C(=O)N4CCSCC4)C3)nc2)n1 (stereo unspecified)	28.8%
CS(=O)(=O)N[C@@H]1CN(C(=O)c2ccccn2)[C@@H]2CCCO[C@@H]21	37.5%
Cc1cc(C)n(-c2ccc(C(=O)NCC(c3cccs3)N(C)C)cc2)n1 (stereo unspecified)	30%
CN(C)c1cccc(C(=O)N2CCCC2c2ncc3c(n2)CCNC3)c1 (stereo unspecified)	-16.7%
COCCN1CCC(c2nc3c([nH]2)CCCNC3=O)CC1	44%
O=C(N1CCCO1)[C@@]12CCO[C@@H]1CCN(Cc1cccnc1)C2	17.4%
CCn1ccnc1CN1CCCC(CO)(CCCc2ccccc2)C1 (stereo unspecified)	3.68%
O=C(CSc1ccc(Br)cc1)NS(=O)(=O)c1ccc2c(c1)OCCO2	30.55%

SMILES	INHIBITION
COCCN1CCC2(CC1)CC(NCc1ccc(C)s1)c1ccccc12 (stereo unspecified)	45.7%
Cc1csc(C2CCCCN2C(=O)c2cc(Cl)c[nH]2)n1 (stereo unspecified)	-19.4%
Cc1occc1C(=O)N1C[C@@H]2CCCO[C@@H]2[C@H](N(C)Cc2ccco2)C1	43.9%
Cc1cnn(C2CN(Cc3nc(-c4ccccc4C)no3)C2)c1	89.5%
CC(C)NC(=O)c1nc(COc2ccc3c(c2)OCO3)no1	32.8%
COc1ccc(COCC(O)CNC(=O)c2ccc(C#N)cc2)cc1 (stereo unspecified)	46.2%
COc1cc(N2C[C@H](OCc3cccnc3)[C@H]3OCCC[C@H]32)ncn1	10.6%
CCC(NC(=O)NCc1cccc(N(C)C)n1)c1ccccc1OC (stereo unspecified)	6.83%
CN1CCN(c2cc(CNC(=O)Cn3cccn3)ccn2)CC1	37.8%
O=C(N1CCOCC1)[C@@]12CCO[C@@H]1CCN(Cc1ccncc1)C2	83.2%
Cc1cccc(SC2CCN(C(=O)CCCn3cnnn3)CC2)c1	43.8%
CSCc1noc(CNC(=O)[C@H]2CNC[C@@H](C(=O)N3CCCC3)C2)n1	38.5%
CCN(CC)C(=O)CSc1nc2cc(C)nc-2c(O)n1Cc1ccco1	26.7%
CCn1c(Cn2cncn2)nnc1C1CCN(CCN)CC1	43.8%
Cc1ccc(S(=O)(=O)c2ncccc2CN2CCN(CCO)CC2)cc1	68.4%
CCC=C(C)C(=O)NCc1ccc(OC)nc1	-0.514%
CN(Cc1cnccn1)C(=O)[C@@]12CNC[C@@H]1CN(Cc1ccccc1)C2	-22.3%
O=C(NCc1ccc2c(c1)CCCO2)c1ccc(C2CCNC2)cc1 (stereo unspecified)	50.4%
Cc1ccsc1CNC(=O)N(C)Cc1cnn(C)c1	-14.86%
